# Hits are enriched below; roughly 6.8% of the tested compounds scored in any of these assays.
# Abs 340nm: compounds absorbing at 340 nm | compound absorbance at 340 nm, fold over control | AID 708 | fold change at 10 µM | 65,000 tested, under 10 active;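 active = at 10 µM dose, initial 340 nm absorbance at least 2 fold that of control wells; inactive = change under 2 fold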;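 note: initial absorbance extrapolated from kinetic A340 decline of NADH oxidation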
# MK inhibit: inhibitors of Streptococcus pneumoniae mevalonate kinase; inhibition, % at 10 µM; purified MK, PK/LDH-coupled NADH absorbance 340 nm; 65,000 tested, 0.48% active; AID 555;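 active = ranked among the strongest by inhibition in the single 10 µM screen, a fixed top-ranked set picked for dose follow-up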
# NADH enzymes: inhibitors of enzymes used to reach an NAD/NADH endpoint; coupled PK/LDH NADH assays, four targets; IC50, µM (top dose mostly 10 µM), inactives show at the highest dose inhibition; 65,000 tested, 0.02% active; AID 774;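 active = single-dose screening hits from any of four coupled enzyme assays that gave an IC50 when retested across doses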;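 note: the DPM-DC format reads NADH fluorescence rather than 340 nm absorbance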
# Spn PMK inh: inhibitors of Streptococcus pneumoniae phosphomevalonate kinase; purified PMK, PK/LDH-coupled NADH absorbance 340 nm; inhibition, % at 10 µM; 65,000 tested, 0.49% active;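 active = top-ranked compounds by inhibition in the single 10 µM screen, taking a fixed number of the strongest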;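 note: 0% = full reaction with DMSO carrier and 100% = background rate without enzyme reaction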
# DPM-DC inhibit: S. pneumoniae DPM-DC inhibition | purified DPM-DC, PK/LDH coupled NADH fluorescence | calls only at 10 µM | 65,000 tested, 0.49% active;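 active = the 320 compounds with the highest percent inhibition in the single-dose primary screen, excluding strongly autofluorescent ones, cut at about 32% in these data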;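 note: kinetic rate of NADH fluorescence loss reporting ADP formed by the decarboxylase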
# Fluor 339 460: intrinsic fluorescence of library compounds, ex339/em460 – biochemical, MLSMR library, data from DPM-DC assay, artefact control, profiling panel | AID 709 | compound autofluorescence, ex339/em460 nm, NADH buffer; stronger effect = higher value; 1 = no-compound wells, NADH background | fluorescence fold increase at 10 µM | 65,000 tested, 5.5% active;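 active = at 10 µM, mean starting fluorescence two-fold or more over control wells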;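 note: signal is the first read of a kinetic run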
# * marks the source's active call; other numbers are inactive results; i = inactive; . = no result given; + = active, no number; [ ] = remark or other dose.
SMILES,Abs 340nm,MK inhibit,NADH enzymes,Spn PMK inh,DPM-DC inhibit,Fluor 339 460
CCn1c(=O)c2cc(C(=O)NCc3cccs3)sc2c2ccccc21,1.1,0,4%,7,i,1.8
COc1ccc(CCNC(=O)c2cc3c(=O)n4cccc(C)c4nc3n(Cc3ccncc3)c2=N)cc1,1,3,4%,10,i,1.6
COc1cccc(OC)c1OCCCCN1CCCC1,1.1,52*,20%,8,i,1
CC(C)Cn1nc(NC(=O)C2CCCO2)c2cc3ccccc3nc21 (centres undefined),1.1,7,6%,2,i,2.1*
Oc1oc(-c2ccco2)nc1C=Nc1ccccc1,1.1,6,4%,5,i,1
CCn1c(=N)c(C(=O)NC)cc2c(=O)n3cccc(C)c3nc21,1,4,9%,14,.,3.9*
Cc1cc(N2CCN(c3ccccn3)CC2)n2c(nc3ccccc32)c1C#N,1,12,11%,3,i,2.2*
Cc1ccccc1-c1nnc(-c2ccccc2)o1,1,5,10%,8,i,1.1
COc1ccc(NC(=O)CN2c3cccc4cccc(c34)S2(=O)=O)cc1,1,0,5%,13,i,2.3*
O=C(O)c1ccc(CNc2ccccc2C(=O)O)cc1,1.1,1,9%,4,i,2.6*
Cc1ccc2cc(CN(CC3CCCO3)S(=O)(=O)c3cccc4nsnc34)c(=O)[nH]c2c1 (centres undefined),1.1,8,5%,3,i,1
Cc1[nH]n2c(=O)cc(C(C)(C)C)nc2c1-c1ccccc1,1,12,16%,13,i,2.3*
CCCn1c(=NC(=O)c2ccco2)c(C(=O)OCC)cc2c(=O)n3ccccc3nc21,1.1,3,2%,1,.,3.8*
CCCCSc1nc(N)c(C#N)c(-c2cccs2)c1C#N,1.1,5,2%,0,i,1.2
CCc1nnc(NC(=O)CN2CCOCC2)s1,1,5,3%,4,i,1.1
CC(C)COc1ccc(-c2nnc(-c3ccncc3)o2)cc1,1.1,10,16%,18,i,2.4*
COc1ccc2c(c1)OC1(C)CC2C(C(=O)c2ccccc2OC)C(=O)N1 (centres undefined),1,2,13%,28*,i,0.97
Cc1cccc(NC(=O)c2cc(-c3ccco3)nc3ccccc23)n1,1.1,1,4%,6,.,4.9*
COc1ccc2c(c1)c(=O)cc(C)n2CC(=O)NCc1ccco1,1,10,5%,5,i,1.2
COC(=O)c1[nH]c2cccc(OC)c2c1NC(=O)CCN1CCC(C(N)=O)CC1,1,7,15%,15,i,2.9*
COC(=O)C1=CN(C2CC2)C=C(C(=O)OC)C1c1ccccc1OC,1,4,6%,8,.,3.8*
Nc1ccc2[nH]ncc2c1,0.98,5,4%,5,.,2.3*
Cc1cc(=O)[nH]c(Nc2ccc(C(=O)OC(C)C)cc2)n1,1,8,7%,6,i,1.3
Cc1nc2oc3ccccc3c(=O)c2c(=O)n1Cc1ccccc1,0.98,8,4%,5,i,1.1
CCNc1nnc(-c2ccccc2OC)s1,1.1,7,8%,9,.,2.1*
SMILES,Abs 340nm,MK inhibit,NADH enzymes,Spn PMK inh,DPM-DC inhibit,Fluor 339 460
COc1ccc(CNCCNC(=O)c2ccco2)c(OC)c1OC,1,1,3%,7,i,1.1
O=C(Cn1cnc2c(nnn2Cc2ccccc2F)c1=O)NCc1ccco1,1,9,7%,13,i,1.1
COc1cccc(C(=O)OCc2ccccc2C#N)c1O,1,0,0%,0,i,1.1
Brc1ccccc1-c1nnc2sc(-c3ccc4c(c3)OCCO4)nn12,1.1,6,7%,11,i,2*
Cc1csc2nc3ccccc3c(=O)n12,1,5,6%,4,i,2*
COC(=O)c1cc2c(=O)n3ccccc3nc2n(C)c1=N,1,1,5%,8,.,3.8*
NC(=O)c1cnn2c(C(F)(F)F)cc(-c3ccccc3)nc12,1.1,18,14%,5,i,2.1*
Cc1ccc(C)c(C(=O)CC2(O)C(=O)N(C)c3ccccc32)c1 (centres undefined),0.98,1,3%,16,i,1
CC(C)CN(CC(C)C)S(=O)(=O)N1CCC(C(=O)NC2CCCCCCC2)CC1,0.99,1,10%,30*,i,1
Cn1c(NCc2ccco2)nc2c1c(=O)n(Cc1ccc(Cl)c(Cl)c1)c(=O)n2C,0.89,16,5%,0,i,1.1
Cc1cccn2c(=O)c3cc(C(=O)NCCCN4CCOCC4)n(C)c3nc12,1.1,3,2%,0,.,2.1*
CCCCC(c1nnnn1CCOC)N1CCN(c2cccc(OC)c2)CC1 (centres undefined),0.97,10,9%,18,i,1.1
Cc1cccc(N2C(=O)c3cccc4c(N(C)CCO)ccc(c34)C2=O)c1,1.1,3,2%,1,.,2.1*
O=C(c1cnn2c(C(F)(F)F)cc(-c3ccc4c(c3)OCO4)nc12)N1CCCCC1,1,5,2%,1,i,1.4
Cc1cccn2c(=O)c3cc(C(=O)N4CCc5ccccc5C4)n(C)c3nc12,1.1,5,8%,10,.,5*
Cc1ccc2c(c1)c1c(n2CC(O)Cn2c(C)nc3ccccc32)C(=O)CCC1 (centres undefined),1.1,11,16%,21,.,2*
COc1cc(NS(=O)(=O)c2ccc(Br)cc2)c(OC)cc1NC(=O)c1ccco1,1,0,6%,17,i,1.1
Clc1ccc(-c2nnc3sc(-c4ccc(Br)o4)nn23)c(Cl)c1,1.1,10,7%,10,i,1.8
N=C1C(c2nc3ccccc3c(=O)[nH]2)=C(O)CN1CCO,1,0,10%,15,i,1.9
C=CCn1c(-c2ccccc2)nc2nc3ccccc3nc21,1.2,0,11%,21,.,2.1*
O=C1CS/C(=N\c2ccccn2)N1C1CCCCC1,0.96,8,8%,15,i,1.1
O=C(NCc1cccnc1)c1cnn2ccccc12,1.1,5,3%,4,i,1.2
Cc1ccc(NC(=O)NC2(C(=O)NCc3ccco3)CCCCC2)cc1,1,8,6%,9,i,1.1
O=c1c2c3nc4ccccc4nc3n(Cc3ccccc3)c2ncn1Cc1ccco1,1.1,11,12%,0,i,3.3*
CCOC(=O)/C=C/S(=O)(=O)c1ccc(NC(C)=O)cc1,1,2,4%,9,i,1.1

# From PubChem BioAssay
